Laboratory results: PubChem BioAssay (NCI)
The panel holds about 83,000 compounds, 20% with a hit somewhere; the sample as a whole holds those more often.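 48-hour exposure, single concentration, 96-well plates; percent growth endpoint where 0 means no net growth. Active: below 10.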 Unmarked numbers belong to inactive results. Calls of active or inactive are those of the source.

Columns and labels:
Assay in all cases: NCI-60 one-dose screen, 48 h (100 = growth as untreated, 0 = no growth, -100 = all killed)
Settings in all cases: 10 µM unless noted
NCI-H23 lung = tested on: NCI-H23 lung
NCI-H226 lung = tested on: NCI-H226 lung
NCI-H322M lung = tested on: NCI-H322M lung
HOP-62 NSCLC = tested on: HOP-62 NSCLC
NCI-H460 lung = tested on: NCI-H460 lung
HOP-92 NSCLC = tested on: HOP-92 NSCLC
NCI-H522 lung = tested on: NCI-H522 lung
A549/ATCC NSCLC = tested on: A549/ATCC NSCLC
786-0 renal = tested on: 786-0 renal
COLO 205 colon = tested on: COLO 205 colon
DU-145 prostate = tested on: DU-145 prostate
K-562 leukemia = tested on: K-562 leukemia
MALME-3M melanoma = tested on: MALME-3M melanoma
MDA-MB-231 breast = tested on: MDA-MB-231 breast
RXF 393 renal = tested on: RXF 393 renal
SF-268 CNS = tested on: SF-268 CNS
SF-295 CNS = tested on: SF-295 CNS
SF-539 CNS = tested on: SF-539 CNS
UACC-257 melanoma = tested on: UACC-257 melanoma
M14 melanoma = tested on: M14 melanoma

Compound | growth (NCI-H23 lung) | growth (NCI-H226 lung) | growth (NCI-H322M lung) | growth (HOP-62 NSCLC) | growth (NCI-H460 lung) | growth (HOP-92 NSCLC) | growth (NCI-H522 lung) | growth (A549/ATCC NSCLC) | growth (786-0 renal) | growth (COLO 205 colon) | growth (DU-145 prostate) | growth (K-562 leukemia) | growth (MALME-3M melanoma) | growth (MDA-MB-231 breast) | growth (RXF 393 renal) | growth (SF-268 CNS) | growth (SF-295 CNS) | growth (SF-539 CNS) | growth (UACC-257 melanoma) | growth (M14 melanoma)
Cc1ccc2nc(Cl)c(Cn3nnnc3SCc3ccccc3)cc2c1 | 91.8% | 79.6% | 105% | 86% | 98.4% | 70.6% | 77.5% | 92.5% | 95% | 110% | 101% | 87.9% | 114% | 88.2% | 99.9% | 93.9% | 88.1% | 94.4% | 105% | 89.3%
COc1ccc2c(c1)c(-c1nc(-c3cn(C)c4ncccc34)cs1)cn2CCO | 89.4% | 70.1% | 77.7% | 81.2% | 74.9% | 70.4% | 60.5% | 79.8% | 80% | 81.2% | 90.9% | 25.2% | 110% | 57% | 84.6% | 91.1% | 74.1% | 75% | 92.4% | 75.1%
COCC[C@H]1CCC/C=C/[C@@H]2C[C@H](O)C[C@H]2[C@H](O)/C=C/C(=O)O1 | 6.07% (active) | -40.4% (active) | 29.7% | 31.5% | 15.1% | -8.55% (active) | -28.6% (active) | 13.6% | -45.9% (active) | -64.4% (active) | 6.25% (active) | 10.4% | -24.4% (active) | -85.5% (active) | -4.97% (active) | 12.6% | -2.69% (active) | 28.3% | 16.7% | 9.75% (active)
Cc1ccc(-c2nc(C(Cl)Cl)nc3cc(C)nn23)cc1 | -18.4% (active) | 70.2% | -24.9% (active) | 7.49% (active) | -64.8% (active) | 35% | 4.52% (active) | -4.14% (active) | 81.8% | -36.6% (active) | -12.6% (active) | 11.2% | -12.2% (active) | 8.58% (active) | -66% (active) | 21.4% | 17.8% | 35.1% | 55.8% | -9.67% (active)
CC1(C)CCC(S(=O)(=O)c2ccc3c(c2)/C(=N\O)c2cc(S(=O)(=O)N4CCN(c5ccc(F)cc5O)CC4)ccc2-3)CC1 | -76.8% (active) | -57% (active) | -46.9% (active) | -88.1% (active) | -78% (active) | -50.4% (active) | -82.6% (active) | -92.9% (active) | -89.9% (active) | -88.8% (active) | -46% (active) | -78.4% (active) | -70.5% (active) | -63.7% (active) | -90% (active) | -54.4% (active) | -57.1% (active) | -88.2% (active) | -80.6% (active) | -81.9% (active)
Cn1c(=O)c2c(nc(NC3=NS(=O)(=O)c4ccccc43)n2Cc2ccccc2)n(C)c1=O | 92.5% | 88.5% | 101% | 93.4% | 102% | 94% | 94.1% | 102% | 101% | 120% | 108% | 104% | 109% | 90.4% | 78.3% | 96.7% | 103% | 100% | 109% | 106%
C=NNc1ccccc1 | 86.5% | 87.5% | 85.7% | 101% | 102% | 78.1% | 73.7% | 84.3% | 103% | 100% | 100% | 75.8% | 126% | 66.8% | 105% | 92.3% | 100% | 101% | 98.3% | 95.3%
S=c1ssnc1-c1cccs1 | 85% | 96.1% | 94.5% | 103% | 107% | 80.5% | 96.3% | 117% | 65.1% | 115% | 123% | 73.3% | 66.3% | 88.8% | 116% | 97.9% | 78.3% | 106% | 107% | 94.2%
CN1CCN(CCCOc2ccc3ncnc(Nc4ccc(Oc5cccc(F)c5)c(Cl)c4)c3c2)CC1 | 50.8% | 88.4% | 22.1% | 48.7% | -62.8% (active) | 31.4% | 22% | 21.1% | -3.9% (active) | -37% (active) | 15.2% | -30% (active) | -72.4% (active) | -65.4% (active) | -55.7% (active) | 40.5% | -35% (active) | -75.1% (active) | -59.6% (active) | -75.7% (active)
NC(CSC(c1ccccc1)(c1ccccc1)c1ccc2c(c1)OCO2)C(=O)O (stereo not given) | 14.6% | 75% | 26.6% | 55.3% | 7.27% (active) | 10.9% | -20.9% (active) | 18.5% | 51.1% | -32% (active) | -26.3% (active) | 8.25% (active) | 47.6% | 19.8% | -5.81% (active) | 38.8% | -27.6% (active) | 13.4% | 32.6% | -19.4% (active)
COc1cccc(OC)c1Oc1c(-c2nc3ccccc3s2)c(C)nn1-c1ccccc1 | 74.4% | 79.9% | 65.6% | 70.4% | 78.8% | 62.2% | 68.3% | 67.4% | 91.4% | 98.4% | 79.4% | 61% | 81.7% | 76.4% | 67.9% | 77.1% | 69.4% | 92% | 92.4% | 72.3%
CC1(C)C2CC=C(/C=N/NC(=O)C3CCC(=O)N3)C1C2 (stereo not given) | 97.7% | 106% | 107% | 110% | 102% | 99.5% | 99.9% | 104% | 101% | 114% | 113% | 99.4% | 105% | 122% | 121% | 101% | 97.4% | 100% | 102% | 107%
O=c1[nH]cnc2c1C(c1ccc(Br)cc1)c1sc3c(F)cccc3c1O2 (stereo not given) | 92.8% | 92.2% | 88.1% | 97.9% | 94.7% | 49.2% | 88.1% | 96.3% | 105% | 102% | 100% | 94.6% | 96.1% | 94.5% | 101% | 91.9% | 97.9% | 96.4% | 106% | 101%
C=CC(=O)NCCOc1cccc(Nc2cc(NCCCNC(=O)C3CCC3)c(Br)cn2)c1 | -25.8% (active) | -14.1% (active) | -6.07% (active) | -22.4% (active) | -18% (active) | -28.5% (active) | -19.3% (active) | -16.7% (active) | -35.7% (active) | -42.7% (active) | 8.96% (active) | 9.43% (active) | -19% (active) | -25.6% (active) | -77% (active) | -25.3% (active) | 2.75% (active) | -58.3% (active) | -11.6% (active) | -18.7% (active)
Cc1ccc(-c2cc(C(=O)N3N=C(c4ccc(N)cc4)CC3c3ccc(Cl)cc3)c3ccccc3n2)cc1 (stereo not given) | 49.4% | 72.1% | 48.3% | 33.9% | 12.9% | 41.2% | -2.26% (active) | 21.4% | 24.3% | 2.01% (active) | 18.6% | 7.72% (active) | 67% | 44.5% | -0.262% (active) | 38.9% | 21.4% | -2.29% (active) | 43.7% | -24% (active)
